# TGFb SMAD3 inh – blocks TGF-b signaling; HepG2 CAGA-GFP TGF-b/SMAD3 reporter, GFP fluorescence, 18 h; TGF-beta stimulated, 500 pg/mL final; Potency, µM (doses to about 46.1 µM), actives largely listed as inhibitors; actives 1.2% (n = 410,000); AID 588855; note: nearly all actives have a fitted effect of over 65% in size
#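 Inhibition of TGF-beta-driven CAGA-GFP reporter expression in HEPG2 cells is measured by cellular GFP fluorescence after 18 h stimulation with 500 pg/mL recombinant TGF-beta in 1% FBS medium at 37 degrees C.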
# TDP1 cell noCPT – qHTS for Inhibitors of human tyrosyl-DNA phosphodiesterase 1 (TDP1): qHTS in cells in absence of CPT | DT40 Tdp1-/- hTDP1 cells, no CPT, ATP luminescence, 48 h | Potency, µM (top dose mostly 46.2 µM), actives largely listed as inhibitors | actives 15% (n = 420,000) | AID 686978, 2013; note: nearly all actives have a fitted effect of over 55% in size
#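 Seeded 400 DT40-hTDP1 cells/well (vehicle DMSO, no 20 nM CPT); pinned compounds; ≥48 hr at 37 °C; CellTiter-Glo luminescence as viability measure.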
# ATXN2 expr inh – inhibitors of ATXN2 expression; HEK-293 ATXN2-luciferase reporter, luminescence, 24 h; Potency, µM (series often up to 57 µM), usual class: inhibitors; actives 0.72% (n = 360,000); AID 1745845; note: nearly all actives have a fitted effect of over 55% in size
#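 ATXN2-luciferase reporter cells (luciferase flanked by upstream and downstream ATXN2 gene portions) were treated 24 h at 37 °C with compounds at up to 57 uM. SteadyGlo luminescence gave expression; GF-AFC fluorescence gave viability.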
# HepG2 viability – HepG2 cytotoxicity, counter-screen for TGF-b inhibitors. AID 588856. HepG2 CAGA-GFP viability, ATP luminescence, 18 h. Potency, µM (series often up to 46.1 µM), usual class: cytotoxic. actives 0.76% (n = 410,000)
#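 CellTiter-Glo luminescence gave cytotoxicity after 18 hours at 37 degrees C. The cells were HepG2 CAGA-GFP in 1% FBS DMEM, stimulated with 500 pg/mL TGF-beta after compound addition. %Activity was normalised to no-cell wells (complete cell-killing) and DMSO (no toxicity), and curves were fitted and classified.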
# DT40 TDP1 CPT – DT40-hTDP1 cell growth loss with CPT; chicken DT40 Tdp1-/-;hTDP1 cells + 20 nM CPT, ATP luminescence, 48 h; Potency, µM (titrated, usually from 46.2 µM), actives largely listed as inhibitors; actives 12% (n = 420,000); AID 686979; note: nearly all actives have a fitted effect of over 55% in size
#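 Chicken DT40 Tdp1-/- cells complemented with human TDP1, 400 cells/well, exposed to compounds plus 20 nM camptothecin for at least 48 h at 37 C; viability read as ATP content by CellTiter-Glo luminescence.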
# ATXN viability – reduces viability in counter-screen for ATXN expression inhibitors; S2 cells (HEK-293 line with an ATXN2-luciferase reporter) viability, CellTiter-Fluor protease fluorescence, 24 h; actives 0.49% (n = 400,000); Potency, µM (highest dose often 56.7 µM), hits mostly cytotoxic; note: nearly all actives have a fitted effect of over 40% in size
# A number is an active result; – = inactive; ? = inconclusive; · = not tested or not shown; [ ] = dose if it differs, or a comment. The list is not random: actives were taken first. Their share in the collection is about 17%. Calls come from the whole dose curve; as a rule, active = well fitted curve in the direction sought with a large enough effect; inconclusive = small, poorly fitted or top-dose-only effect, or another doubt; inactive = no such curve, though single readings can be large; an effect the other way counts as inactive or inconclusive.
SMILES,TGFb SMAD3 inh,TDP1 cell noCPT,ATXN2 expr inh,HepG2 viability,DT40 TDP1 CPT,ATXN viability
CC1=CC(C)(C)N(S(=O)(=O)c2ccc(F)cc2)c2ccc(C)cc21,–,5.8µM,–,–,?,–
COc1cccc2c1C(=O)/C(=C\c1ccc(N(C)C)cc1)C2,–,11µM,·,–,?,·
O=C(CNc1ccc2c(c1)OCO2)N/N=C\c1cn(Cc2ccccc2)c2ccccc12,?,23.1µM,–,–,18.4µM,–
CCCN1C(=O)/C(=C/c2ccc(C)s2)NC1=S,–,–,–,–,26µM,–
COc1cc(Cn2c(-c3ccc(O)c(OC)c3)nc3ccccc32)ccc1O,–,?,–,–,–,–
[O-][n+]1onc2c1CCc1c-2nn(-c2ccccc2Cl)[n+]1[O-],?,14.6µM,28.2µM,–,13µM,?
Cc1c(Cl)cccc1N1CC(C)(C)C1=O,–,–,–,–,–,–
O=C(c1cccnc1)C1CCCN(Cc2ccc3c(c2)CN(C(=O)c2ccc4[nH]ccc4c2)CCO3)C1 (configuration not stated),·,?,·,·,–[9.04 µM],–
Cc1nc(-c2ccc(S(=O)(=O)NCc3cccnc3)s2)cs1,–,20.6µM,·,–,11.6µM,–
Cc1ccc(S(=O)(=O)NC(=O)C2(C)CCN2C(=O)CCc2ccc(Cl)cc2Cl)nc1 (configuration not stated),–,–,–,–,–,–
Cc1ccc(C(C)NC(=S)NCc2ccc(F)cc2)c(C)c1 (configuration not stated),?,16.4µM,–,–,20.6µM,–
Brc1ccc(-c2csc(NNC3=NCCCCC3)n2)cc1,–,?,–,–,?,?
CSc1ccc(CNC(=O)CCn2ccc3cc(S(=O)(=O)N4CCC(C)CC4)ccc32)cc1,–,?,–,–,21µM,–
CCN1CCCC1CNC(=O)c1cnn(-c2ncc3c(n2)-c2ccc(OC)cc2CC3)c1C1CC1 (configuration not stated),·,–,·,·,–[9.04 µM],–
CCC[C@@H](CN1CCC[C@H]1CN1C(N)=NC[C@H]1C(C)C)N1C[C@@H](Cc2ccccc2)N(CCCC2CCCC2)C1=N,–,16.4µM,–,–,?,–
O=C(CC(=O)NCc1ccc(Cl)cc1)NCc1ccc(Cl)cc1,–,–,–,–,–,–
COc1cc2c(cc1NC(=O)C(F)(F)F)-c1ccc(NC(=O)C(F)(F)F)cc1C2,–,–,–,–,–,–
CC(C)OC(=O)c1cc2c(ccn2C)n1CC(=O)N(Cc1ccccc1)c1ccc(F)cc1,?,20.6µM,?,–,16.4µM,?
O=C(NC(c1ccccc1)c1cnccn1)C1CCN(Cc2ccc(Cl)c(Cl)c2)CC1 (configuration not stated),–,13µM,?,–,9.2µM,?
CCCCn1c(-c2csc(CC)c2)n[nH]c1=S,–,?,–,–,21µM,–
O=C(NC1CCCC1)C1C(c2ccc(C(F)(F)F)cc2)=Nc2ccccc2N1C(=O)c1cc2ccccc2[nH]1 (configuration not stated),·,13µM,·,·,?,·
COc1cc(NC(=O)Nc2ccccc2)c(OC)cc1NC(=O)CN1CCCCC1,?,?,–,–,?,?
O=[N+]([O-])c1ccc(Cl)cc1NCC1CCCO1 (configuration not stated),–,–,–,–,–,–
Cc1ccc2nc(N=C(N)N)nc(C)c2c1,?,23µM,–,–,?,–
CCOC(=O)Cc1c(C)nc2c(-c3ccccc3)c[nH]n2c1=O,–,2.31µM,–,–,18.4µM,–
COc1ccc(NC(=O)N[C@@H](CCSC)C(=O)O)cc1Cl,–,–,–,–,–,–
Cc1cccc(-n2c(=O)cc(N3CCN(c4ccc(F)cc4)CC3)[nH]c2=O)c1,–,18µM,–,–,?,–
CCCCNC(=O)CSc1nc(Cc2ccccc2)nc2ccccc12,–,?,–,–,?,?

# From PubChem BioAssay
